Measured values as given in PubChem BioAssay (EPA / NIEHS).
Activity calls are given as the source filed them. How the source made its calls: active means hit-call score of the fitted dose curve at least 0.9, where 1 is the maximum; inactive means score below 0.9.

Tests used:
Conditions in all cases: mRNA level, 48 h; actives raise or lower the signal
[1] = read-out: Cytochrome P450 3A4 (Homo sapiens) (UniProt P08684); experiment: LTEA_HepaRG_CYP3A4: Life Technologies and Expression Analysis (LTEA) Assay for CYP3A4 using HepaRG (AID 2283487)
Procedure, shortened: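 CYP3A4 transcript measured by TaqMan qRT-PCR and normalized to three housekeeping genes after 48 h chemical exposure of human HepaRG cells. Top concentration 100 uM, half-log steps, 0.5% DMSO vehicle; gain or loss fitted against DMSO baseline.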

[2] = read-out: DNA damage-inducible transcript 3 (DDIT3), DDIT3 (gene 1649); experiment: LTEA_HepaRG_DDIT3: Life Technologies and Expression Analysis (LTEA) Assay for DNA damage-inducible transcript 3 (DDIT3) using HepaRG (AID 2283488)
Procedure, shortened: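 Eight-point concentration-response (100 uM highest, half-log dilutions) in HepaRG, 48 h, duplicate wells. Endpoint: qRT-PCR mRNA, normalized (ACTB, GAPDH, POLR2A), bidirectional fitting with DMSO as baseline.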

[3] = read-out: Early growth response protein 1 (EGR1) transcription factor, EGR1 (gene 1958); experiment: LTEA_HepaRG_EGR1: Life Technologies and Expression Analysis (LTEA) Assay for Early growth response protein 1 (EGR1) transcription factor using HepaRG (AID 2283490)
Procedure, shortened: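 EGR1 expression change in human HepaRG after 48 h chemical exposure, assessed by housekeeping-normalized qRT-PCR; concentration-response up to 100 uM, fitted in both directions against DMSO controls.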

[4] = read-out: Ezrin (EZR), EZR (gene 7430); experiment: LTEA_HepaRG_EZR: Life Technologies and Expression Analysis (LTEA) Assay for Ezrin (EZR) using HepaRG (AID 2283491)
Procedure, shortened: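 HepaRG, 48 h chemical exposure, 8-pt half-log series from 100 uM, 0.5% DMSO vehicle, duplicates. Read-out: EZR mRNA by TaqMan qRT-PCR (Fluidigm array), housekeeping-normalized; bidirectional curve fit vs DMSO baseline.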

[5] = read-out: Cytochrome P450 3A7 (Homo sapiens) (UniProt P24462); experiment: LTEA_HepaRG_CYP3A7: Life Technologies and Expression Analysis (LTEA) Assay for CYP3A7 using HepaRG (AID 2283492)
Procedure, shortened: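 CYP3A7 transcript measured by qRT-PCR (ACTB, GAPDH, POLR2A normalization) after 48 h chemical exposure of HepaRG cells in duplicate. Eight half-log concentrations, maximum 100 uM, 0.5% DMSO vehicle; bidirectional curve fitting against DMSO baseline.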

CYP3A5 (gene 1577) = experiment: LTEA_HepaRG_CYP3A5: Life Technologies and Expression Analysis (LTEA) Assay for CYP3A5 using HepaRG (AID 2283493)
Procedure, shortened: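 Readout was CYP3A5 mRNA by qRT-PCR. HepaRG cultures were exposed for 48 h in serum-free induction medium to chemicals at up to 100 uM, and responses were fitted in both directions relative to DMSO vehicle.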

[6] = read-out: Fatty Acid-Binding Protein 1 (FABP1), FABP1 (gene 2168); experiment: LTEA_HepaRG_FABP1: Life Technologies and Expression Analysis (LTEA) Assay for Fatty Acid-Binding Protein 1 (FABP1) using HepaRG (AID 2283494)
Procedure, shortened: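 Values reflect bidirectional concentration-response fitting of FABP1 mRNA change against 0.5% DMSO controls. Human HepaRG cultures received eight half-log doses (top 100 uM) for 48 h; expression quantified by TaqMan qRT-PCR with housekeeping-gene normalization.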

[7] = read-out: Glutathione S-Transferase (GSTA2), GSTA2 (gene 2939); experiment: LTEA_HepaRG_GSTA2: Life Technologies and Expression Analysis (LTEA) Assay for Glutathione S-Transferase (GSTA2) using HepaRG (AID 2283497)
Procedure, shortened: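 Oxidative-stress marker GSTA2 is quantified by TaqMan qRT-PCR in HepaRG cultures treated 48 h across an eight-point range to 100 uM. Expression is normalized to endogenous controls and compared with 0.5% DMSO vehicle.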

[8] = read-out: Glutamate-cysteine ligase catalytic (GCLC), GCLC (gene 2729); experiment: LTEA_HepaRG_GCLC: Life Technologies and Expression Analysis (LTEA) Assay for Glutamate-cysteine ligase catalytic (GCLC) using HepaRG (AID 2283498)
Procedure, shortened: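 Oxidative-stress marker GCLC is measured as mRNA change in human HepaRG liver cells after 48 h chemical treatment in 0.5% DMSO, eight concentrations from 100 uM. Activity is fitted bidirectionally against vehicle.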

[9] = read-out: growth arrest and DNA damage 45 (GADD45G), GADD45G (gene 10912); experiment: LTEA_HepaRG_GADD45G: Life Technologies and Expression Analysis (LTEA) Assay for growth arrest and DNA damage 45 (GADD45G) using HepaRG (AID 2283499)
Procedure, shortened: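 GADD45G transcript level by qRT-PCR (housekeeping-normalized: ACTB, GAPDH, POLR2A) after 48 h chemical treatment of a single HepaRG lot in serum-free induction medium; eight-point half-log series up to 100 uM in 0.5% DMSO, duplicates, up- or down-regulation scored.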

[10] = read-out: Glutamate-cysteine ligase regulatory (GCLM), GCLM (gene 2730); experiment: LTEA_HepaRG_GCLM: Life Technologies and Expression Analysis (LTEA) Assay for Glutamate-cysteine ligase regulatory (GCLM) using HepaRG (AID 2283500)
Procedure, shortened: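 In this multiplexed HepaRG gene-expression assay, GCLM mRNA change after 48 h treatment (8 concentrations, max 100 uM) was scored against DMSO by bidirectional curve fitting.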

[11] = read-out: Glutathione S-transferase M3 (GSTM3), GSTM3 (gene 2947); experiment: LTEA_HepaRG_GSTM3: Life Technologies and Expression Analysis (LTEA) Assay for Glutathione S-transferase M3 (GSTM3) using HepaRG (AID 2283501)
Procedure, shortened: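 GSTM3 transcript levels came from Fluidigm TaqMan qRT-PCR normalized to three housekeeping genes, fitted in both directions against DMSO. HepaRG cultures received chemicals for 48 h in serum-free induction medium (0.5% DMSO), 8 half-log concentrations up to 100 uM, duplicate.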

[12] = read-out: Hypoxia-inducible factor 1-alpha (Homo sapiens) (UniProt Q16665); experiment: LTEA_HepaRG_HIF1A: Life Technologies and Expression Analysis (LTEA) Assay for Hypoxia-inducible factor 1 (HIF1A) Trancription factor using HepaRG (AID 2283503);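 further: HIF1A transcript by TaqMan qRT-PCR normalized to ACTB GAPDH and POLR2A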
Procedure, shortened: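 Gain- or loss-of-signal HIF1A mRNA changes are fitted against a DMSO baseline. HepaRG cultures receive eight concentrations, highest 100 uM, for 48 h in serum-free induction medium with 0.5% DMSO.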

[13] = read-out: 3-Hydroxy-3-Methylglutaryl-CoA Synthase 2 (HMGCS2), HMGCS2 (gene 3158); experiment: LTEA_HepaRG_HMGCS2: Life Technologies and Expression Analysis (LTEA) Assay for 3-Hydroxy-3-Methylglutaryl-CoA Synthase 2 (HMGCS2) using HepaRG (AID 2283504)
Procedure, shortened: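 Readout is HMGCS2 transcript by qRT-PCR, housekeeping-normalised (ACTB/GAPDH/POLR2A) and fitted bidirectionally against 0.5% DMSO. Differentiated HepaRG cells received chemicals 48 h, duplicate wells, eight half-log concentrations topping at 100 uM.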

HGF (gene 3082) = experiment: LTEA_HepaRG_HGF: Life Technologies and Expression Analysis (LTEA) Assay for Hepatocyte Growth Facto (HGF) using HepaRG (AID 2283505)
Procedure, shortened: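 HGF transcript was quantified by TaqMan qRT-PCR against three housekeeping genes after 48 h treatment of HepaRG cells. Exposure ran in duplicate over eight half-log steps topping at 100 uM in 0.5% DMSO vehicle.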

[14] = read-out: Insulin Like Growth Factor 1 (IGF1), IGF1 (gene 3479); experiment: LTEA_HepaRG_IGF1: Life Technologies and Expression Analysis (LTEA) Assay for Insulin Like Growth Factor 1 (IGF1) using HepaRG (AID 2283506)
Procedure, shortened: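 Endpoint: IGF1 mRNA change by qRT-PCR, housekeeping-normalized, fitted bidirectionally relative to 0.5% DMSO vehicle. Human HepaRG cells were treated 48 h in serum-free induction medium, eight half-log concentrations topping at 100 uM.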

[15] = read-out: Pro-epidermal growth factor (Homo sapiens) (UniProt P01133); experiment: LTEA_HepaRG_EGF: Life Technologies and Expression Analysis (LTEA) Assay for Epidermal growth factor (EGF) using HepaRG (AID 2283489)
Procedure, shortened: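 EGF transcript measured by Fluidigm TaqMan qRT-PCR with three housekeeping genes for normalization, 48 h after dosing HepaRG cultures in duplicate (top 100 uM, half-log steps, 0.5% DMSO vehicle). Gain or loss relative to DMSO fitted.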

[16] = read-out: Cytochrome P450 7A1 (Homo sapiens) (UniProt P22680); experiment: LTEA_HepaRG_CYP7A1: Life Technologies and Expression Analysis (LTEA) Assay for Cytochrome P450 7A1 (CYP7A1) using HepaRG (AID 2283496)
Procedure, shortened: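 Using 0.5% DMSO as vehicle and baseline, chemicals were tested in duplicate over an 8-point range from 100 uM on HepaRG cells for 48 h; qRT-PCR signals were normalised to ACTB, GAPDH and POLR2A.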

Chain of Cytochrome P450 3A4 (Homo sapiens) (P08684 whole entry, looked up): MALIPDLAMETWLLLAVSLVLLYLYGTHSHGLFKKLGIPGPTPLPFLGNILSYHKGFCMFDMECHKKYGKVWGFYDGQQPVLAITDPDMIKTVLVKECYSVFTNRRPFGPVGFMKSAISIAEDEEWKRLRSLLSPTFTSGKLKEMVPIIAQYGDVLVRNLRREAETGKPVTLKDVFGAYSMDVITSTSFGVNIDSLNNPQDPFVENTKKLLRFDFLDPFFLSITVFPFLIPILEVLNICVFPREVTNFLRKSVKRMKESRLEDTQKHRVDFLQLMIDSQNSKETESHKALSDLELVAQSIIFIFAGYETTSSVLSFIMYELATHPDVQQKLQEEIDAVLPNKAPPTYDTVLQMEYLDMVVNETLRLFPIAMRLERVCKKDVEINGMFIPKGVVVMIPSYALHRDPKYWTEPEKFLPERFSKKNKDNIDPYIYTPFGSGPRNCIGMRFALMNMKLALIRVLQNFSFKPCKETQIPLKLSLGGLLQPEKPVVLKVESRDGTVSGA
Chain of Cytochrome P450 3A7 (Homo sapiens) (P24462 whole entry, looked up): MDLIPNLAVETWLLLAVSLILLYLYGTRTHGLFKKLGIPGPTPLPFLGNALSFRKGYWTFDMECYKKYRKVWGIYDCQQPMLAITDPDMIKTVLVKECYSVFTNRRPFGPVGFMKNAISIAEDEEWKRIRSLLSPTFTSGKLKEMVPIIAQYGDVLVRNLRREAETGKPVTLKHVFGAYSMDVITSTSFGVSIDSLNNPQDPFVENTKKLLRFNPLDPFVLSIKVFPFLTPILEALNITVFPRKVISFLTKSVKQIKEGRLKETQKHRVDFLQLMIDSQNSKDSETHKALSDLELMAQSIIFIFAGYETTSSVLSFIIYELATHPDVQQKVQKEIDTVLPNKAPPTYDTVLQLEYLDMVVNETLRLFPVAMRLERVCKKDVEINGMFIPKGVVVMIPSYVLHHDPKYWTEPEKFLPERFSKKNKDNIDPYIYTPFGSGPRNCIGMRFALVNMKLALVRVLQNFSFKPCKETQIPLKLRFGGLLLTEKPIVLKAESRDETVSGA
Chain of Hypoxia-inducible factor 1-alpha (Homo sapiens) (Q16665 whole entry, looked up): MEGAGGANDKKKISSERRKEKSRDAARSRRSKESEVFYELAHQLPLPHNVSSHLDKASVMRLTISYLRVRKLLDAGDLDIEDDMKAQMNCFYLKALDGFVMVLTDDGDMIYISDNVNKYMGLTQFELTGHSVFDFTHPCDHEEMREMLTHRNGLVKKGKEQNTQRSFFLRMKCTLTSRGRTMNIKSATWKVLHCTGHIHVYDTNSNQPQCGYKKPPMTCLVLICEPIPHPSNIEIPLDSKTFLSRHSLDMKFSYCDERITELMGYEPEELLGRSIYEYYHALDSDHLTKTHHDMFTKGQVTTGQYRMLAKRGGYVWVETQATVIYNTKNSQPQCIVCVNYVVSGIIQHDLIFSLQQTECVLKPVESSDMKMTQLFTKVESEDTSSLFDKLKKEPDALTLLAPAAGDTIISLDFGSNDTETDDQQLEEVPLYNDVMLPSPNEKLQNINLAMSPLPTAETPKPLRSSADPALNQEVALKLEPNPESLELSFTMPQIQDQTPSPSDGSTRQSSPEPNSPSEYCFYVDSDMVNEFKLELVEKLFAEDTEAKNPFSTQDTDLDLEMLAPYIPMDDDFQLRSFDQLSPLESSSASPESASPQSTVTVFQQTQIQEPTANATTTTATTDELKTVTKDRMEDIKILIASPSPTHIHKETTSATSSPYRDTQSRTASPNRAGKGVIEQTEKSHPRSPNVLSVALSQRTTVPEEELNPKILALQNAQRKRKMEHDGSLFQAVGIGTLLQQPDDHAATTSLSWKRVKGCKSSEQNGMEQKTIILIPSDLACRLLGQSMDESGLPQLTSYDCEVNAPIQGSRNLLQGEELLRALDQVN

SMILES: c1ccc(-c2ccccc2)cc1
- outcome [1]: inactive
- outcome [2]: inactive
- outcome [3]: inactive
- outcome [4]: inactive
- outcome [5]: inactive
- outcome (CYP3A5 (gene 1577)): inactive
- outcome [6]: inactive
- outcome [7]: inactive
- outcome [8]: inactive
- outcome [9]: inactive
- outcome [10]: inactive
- outcome [11]: inactive
- outcome [12]: inactive
- outcome [13]: inactive
- outcome (HGF (gene 3082)): inactive
- outcome [14]: inactive

SMILES: Oc1ccc(C(c2ccc(O)cc2)(C(F)(F)F)C(F)(F)F)cc1
- AC50 [1]: 81.7 µM (active)
- AC50 [2]: 79.3 µM (active)
- AC50 [15]: 80.1 µM (active)
- AC50 [3]: 81.5 µM (active)
- outcome [4]: inactive
- outcome [5]: inactive
- AC50 (CYP3A5 (gene 1577)): 80.2 µM (active)
- AC50 [6]: 92.5 µM (active)
- AC50 [16]: 89.6 µM (active)
- AC50 [7]: 79.5 µM (active)
- outcome [8]: inactive
- outcome [9]: inactive
- outcome [10]: inactive
- outcome [11]: inactive
- AC50 [12]: 83.5 µM (active)
- AC50 [13]: 79.4 µM (active)
- outcome (HGF (gene 3082)): inactive

SMILES: Cc1cc2c3c(c1)C(c1ccccc1)=N[C@@H](NC(=O)c1ccncc1)C(=O)N3CC2
- AC50 [1]: 3.86 µM (active)
- AC50 [2]: 75.6 µM (active)
- outcome [15]: inactive
- outcome [3]: inactive
- AC50 [4]: 50 µM (active)
- AC50 [5]: 12.2 µM (active)
- outcome (CYP3A5 (gene 1577)): inactive
- AC50 [6]: 50 µM (active)
- AC50 [16]: 50 µM (active)
- outcome [7]: inactive
- outcome [8]: inactive
- outcome [9]: inactive
- outcome [10]: inactive
- outcome [11]: inactive
- outcome [12]: inactive
- AC50 [13]: 71.2 µM (active)
- outcome (HGF (gene 3082)): inactive
- AC50 [14]: 39.3 µM (active)

SMILES: CCC(C)c1cc([N+](=O)[O-])cc([N+](=O)[O-])c1O (centres undefined)
- AC50 [1]: 2.37 µM (active)
- AC50 [2]: 5.95 µM (active)
- AC50 [15]: 1.97 µM (active)
- AC50 [3]: 17.1 µM (active)
- AC50 [4]: 3.74 µM (active)
- AC50 [5]: 1.57 µM (active)
- AC50 (CYP3A5 (gene 1577)): 15.5 µM (active)
- AC50 [6]: 1.27 µM (active)
- AC50 [16]: 2.67 µM (active)
- AC50 [7]: 2.72 µM (active)
- AC50 [8]: 1.29 µM (active)
- AC50 [9]: 4.96 µM (active)
- AC50 [10]: 50 µM (active)
- AC50 [11]: 4.16 µM (active)
- AC50 [12]: 18.5 µM (active)
- AC50 [13]: 2.93 µM (active)
- AC50 (HGF (gene 3082)): 2.87 µM (active)

SMILES: CCCCCCCCOC(=O)c1ccccc1C(=O)OCCCCCCCC
- outcome [1]: inactive
- outcome [2]: inactive
- outcome [15]: inactive
- outcome [3]: inactive
- outcome [4]: inactive
- outcome [5]: inactive
- outcome (CYP3A5 (gene 1577)): inactive
- outcome [6]: inactive
- outcome [16]: inactive
- outcome [7]: inactive
- outcome [8]: inactive
- outcome [9]: inactive
- outcome [10]: inactive
- outcome [11]: inactive
- outcome [12]: inactive
- outcome [13]: inactive
- outcome (HGF (gene 3082)): inactive

SMILES: CC(C)(c1ccccc1)c1ccc(O)cc1
- outcome [1]: inactive
- outcome [2]: inactive
- outcome [15]: inactive
- outcome [3]: inactive
- outcome [4]: inactive
- outcome [5]: inactive
- outcome (CYP3A5 (gene 1577)): inactive
- outcome [6]: inactive
- AC50 [16]: 88.7 µM (active)
- AC50 [7]: 87.3 µM (active)
- outcome [8]: inactive
- outcome [9]: inactive
- outcome [10]: inactive
- outcome [11]: inactive
- outcome [12]: inactive
- outcome [13]: inactive
- AC50 (HGF (gene 3082)): 83.2 µM (active)

SMILES: O=S(=O)(O)C(F)(F)C(F)(F)C(F)(F)C(F)(F)F
- outcome [1]: inactive
- outcome [2]: inactive
- outcome [15]: inactive
- outcome [3]: inactive
- outcome [4]: inactive
- outcome [5]: inactive
- outcome (CYP3A5 (gene 1577)): inactive
- outcome [6]: inactive
- outcome [16]: inactive
- outcome [7]: inactive
- outcome [8]: inactive
- outcome [9]: inactive
- outcome [10]: inactive
- outcome [11]: inactive
- outcome [12]: inactive
- outcome [13]: inactive
- outcome (HGF (gene 3082)): inactive
